Records with an inconclusive call do not appear. Activity calls are given as the source filed them. Rule for the calls, unless noted: active = hit-call score of the fitted dose curve at least 0.9, where 1 is the maximum; inactive = score below 0.9.

The values below come from PubChem BioAssay (EPA / NIEHS).

A short description of test [1]: CCTE_Shafer_MEA_acute_burst_percentage_mean: CCTE's Neural Acute Assay for Percentage of Spikes in a Burst, Shafer Lab (AID 2284017).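 For AC50: curve fitted for loss of signal so potency reflects decreased burst percentage.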 The method, boiled down:
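Compounds were tested at 0.03-40 uM on primary rat cortical neuron networks grown over microelectrodes, with at least three wells per compound. Spontaneous firing was recorded for 40 min before and 40 min after dosing, and the change in burst percentage was computed per well.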

Test [2] is described as follows: CCTE_Shafer_MEA_acute_burst_percentage_std: CCTE's Neural Acute Assay for Standard Deviation of Burst Percentage, Shafer Lab (AID 2284018).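 Note: fitted in the negative direction so actives lower burst percentage SD.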 The method, boiled down: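 Primary rat cortical neurons on 16-electrode MEA wells were recorded 40 min at baseline (DIV 13 or 15), then 40 min after compound (0.03-40 uM), at 37 C. Well value is SD across electrodes of spikes-in-bursts/total spikes; endpoint is percent change, DMSO-referenced.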

Test [3] is described as follows: CCTE_Shafer_MEA_acute_per_network_burst_spike_number_mean: CCTE's Neural Acute Assay for Average Number of Spikes in a Network Burst, Shafer Lab (AID 2284019).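 For AC50: curve fitted for loss of signal so actives reduce spikes per network burst.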 The method, boiled down: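 Acute exposure of rat primary cortical networks (DIV 13/15) on MEAs; adaptive spike detection at 8x rms noise, 37 C. Percent change in spikes per network burst after 40 min with compound (0.03-40 uM), negative direction vs DMSO.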

Test [4] in a line: CCTE_Shafer_MEA_acute_per_network_burst_electrodes_number_mean: CCTE's Neural Acute Assay for Mean Number of Electrodes in a Network Burst, Shafer Lab (AID 2284021).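 Note: curves fitted for decreases only so hits reduce electrodes per burst.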 The method, boiled down: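 Rat primary cortical neurons on 48-well MEAs, DIV 13 or 15, were treated at 0.03-40 uM. Spikes were detected at 8x rms noise and recorded at 37 C. The mean electrodes per network burst in a 40 min exposure recording was expressed as percent change from a 40 min baseline.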

A short description of test [5]: CCTE_Shafer_MEA_acute_network_burst_percentage: CCTE's Neural Acute Assay for Percentage of Network Bursts, Shafer Lab (AID 2284022).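 Note: curves fitted for loss so actives lower network burst percentage.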 The method, boiled down:
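Rat primary cortical neuron networks on 48-well MEA plates, DIV 13 or 15, treated acutely with compound (0.03-40 uM, at least three wells). Percent of spikes within network bursts compared between 40-min recordings before and during exposure at 37 C, expressed as percent change.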

Test [6] is described as follows: CCTE_Shafer_MEA_acute_cross_correlation_area: CCTE's Neural Acute Assay for Area of Cross Correlation, Shafer Lab (AID 2284024).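 Note: curves fitted for loss of cross-correlation area so actives lower synchrony.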 The method, boiled down: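 Rat primary cortical neurons on 48-well MEA, DIV 13 or 15; compounds 0.03-40 uM. Baseline and post-exposure 40 min recordings at 37 C; percent change in area under pooled inter-electrode cross-correlation near zero lag, relative to DMSO.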

A short description of test [7]: CCTE_Shafer_MEA_acute_cross_correlation_HWHM: CCTE's Neural Acute Assay for Cross Correlation at Half Width at Half Maximum, Shafer Lab (AID 2284026).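 Note: hits are a decrease in cross-correlogram half width relative to DMSO.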 The method, boiled down: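 Rat primary cortical neurons on 48-well MEA plates; 40-min baseline and 40-min post-exposure recordings at 37 C on DIV 13 or 15, compounds 0.03-40 uM. Spikes detected at 8x rms noise; percent change in cross-correlogram HWHM per well vs baseline.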

In test [8] the target is Estrogen receptor (Homo sapiens) (UniProt P03372). The test is described as follows: CCTE_Deisenroth_AIME_384WELL_LUC_Active: CCTE's 384-well Estrogen Receptor Transactivation Assay with AIME metabolic competence (ERTA luciferase; metabolism positive), Deisenroth Lab (AID 2284030; active = hit-call score of the fitted dose curve at least 0.9, where 1 is the maximum). The method, boiled down: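 Chemicals (10-point, 0.002-200 uM) were first incubated 2 hours with alginate-immobilized induced male Sprague Dawley rat liver S9. The conditioned medium was then applied to VM7Luc4E2 cells for 24 hours, with ER luciferase induction read by luminescence relative to 17beta-estradiol.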

A short description of test [9]: CCTE_Deisenroth_AIME_384WELL_CTox_Active: Cytotoxicity Assessment (CTOX) in CCTE's 384-well Estrogen Receptor Transactivation Assay with AIME metabolic competence (metabolism positive), Deisenroth Lab (AID 2284037; active = hit-call score of the fitted dose curve at least 0.9, where 1 is the maximum;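 note: chemicals first conditioned 2 h by alginate-bound induced rat liver S9 before cells; activity means signal loss indicating cell death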). The method, boiled down:
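VM7Luc4E2 breast cells received medium pre-incubated 2 h with chemical over alginate microspheres holding induced male Sprague Dawley rat liver S9; viability read 24 h later by protease-substrate fluorescence. Loss of signal, bidirectional fit, 0.002–200 uM.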

Test [10] has as its target Estrogen receptor (Homo sapiens) (UniProt P03372). Briefly: CCTE_Deisenroth_AIME_384WELL_LUC_Inactive: CCTE's 384-well Estrogen Receptor Transactivation Assay without AIME metabolic competence (ERTA luciferase; metabolism negative), Deisenroth Lab (AID 2284038; active = hit-call score of the fitted dose curve at least 0.9, where 1 is the maximum;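 note: hits raise estrogen receptor luciferase signal so potencies reflect agonists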). The method, boiled down: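 Metabolism-negative mode: AIME lids stamped in alginate-water, no hepatic S9. 2 h chemical incubation → medium onto VM7Luc4E2 ERTA, 24 h. Readout luciferase luminescence; gain-of-signal fit vs 17beta-estradiol. Conc. 0.002 - 200 uM.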

Test [11] is described as follows: CCTE_Deisenroth_AIME_384WELL_CTox_Inactive: Cytotoxicity Assessment (CTOX) in CCTE's 384-well Estrogen Receptor Transactivation Assay without AIME metabolic competence (metabolism negative), Deisenroth Lab (AID 2284039; active = hit-call score of the fitted dose curve at least 0.9, where 1 is the maximum;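 note: cell viability via live-cell protease substrate cleaved to fluorescent probe; cells exposed 24 h to medium preincubated 2 h with alginate-water beads without S9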). The method, boiled down: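 Fluorescence from a live-cell protease substrate, read after 24 h in VM7Luc4E2 cells, indicated viability. Test medium came from a 2 h AIME step without hepatic S9 (alginate-water microspheres); concentrations spanned 0.002 - 200 uM, single technical replicate per run.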

Test [12] has as its target Estrogen receptor (Homo sapiens) (UniProt P03372). The test is described as follows: CCTE_Deisenroth_AIME_384WELL_LUC_Shift: CCTE's 384-well Estrogen Receptor Transactivation Assay with AIME metabolic competence data shift (ERTA luciferase; difference in metabolism positive and negative), Deisenroth Lab (AID 2284041).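 Note: shift is response with S9 minus without S9 so positive means metabolism raised ER signal.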 The method, boiled down: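 Here, parent compounds undergo 2 h phase I metabolism by PB/BNF-induced rat S9 before 24 h transactivation in VM7Luc4E2 cells; the curve models S9-positive minus S9-negative response over a 10-point series.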

Sequence of Estrogen receptor (Homo sapiens) (P03372 whole entry, looked up): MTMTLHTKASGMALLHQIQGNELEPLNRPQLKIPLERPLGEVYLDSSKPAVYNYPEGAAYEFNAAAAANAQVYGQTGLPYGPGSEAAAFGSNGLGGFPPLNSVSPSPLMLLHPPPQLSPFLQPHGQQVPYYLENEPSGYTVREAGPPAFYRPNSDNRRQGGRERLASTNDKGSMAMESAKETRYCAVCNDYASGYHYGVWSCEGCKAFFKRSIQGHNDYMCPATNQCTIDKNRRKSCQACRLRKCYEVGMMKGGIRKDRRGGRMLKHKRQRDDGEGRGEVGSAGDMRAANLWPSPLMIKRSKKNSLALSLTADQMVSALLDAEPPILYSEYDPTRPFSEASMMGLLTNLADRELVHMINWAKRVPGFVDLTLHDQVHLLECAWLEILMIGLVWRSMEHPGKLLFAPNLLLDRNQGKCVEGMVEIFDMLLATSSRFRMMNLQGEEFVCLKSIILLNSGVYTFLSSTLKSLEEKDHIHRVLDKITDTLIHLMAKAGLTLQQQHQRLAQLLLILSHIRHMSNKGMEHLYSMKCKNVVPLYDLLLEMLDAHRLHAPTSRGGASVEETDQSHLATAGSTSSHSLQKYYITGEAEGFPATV

Consider `CCN(CC)CCOc1ccc(C(=C(Cl)c2ccccc2)c2ccccc2)cc1`, for which the AC50 in test [1] is 20 µM (active); in test [2], 29.1 µM (active). Moreover, the call in test [3], in [4], in test [5], in [6] and in test [7] was inactive.
Take `OCC(CO)n1cnc(-c2ccc(F)cc2)c1-c1ccnc(Oc2ccccc2)n1`: the compound was classed as inactive in test [1], in test [2], in [3], in test [4], in [5] and in test [7]. Moreover, in [6], the concentration at half-maximal activity (AC50) was 3.9 µM (active).
Turning to `c1ccc2occc2c1`, the result in test [1], in test [2], in test [3], in test [4], in [5] and in test [6] was inactive. In addition, the outcome in test [7], in [8], in [9], in [10], in [11] and in test [12] was inactive.
Take `COc1ccc(OC(F)(F)F)cc1CN[C@H]1CCCN[C@H]1c1ccccc1`: the concentration at half-maximal activity (AC50) was 4.59 µM (active) in [1]; 4.15 µM (active) in test [2]; 2.07 µM (active) in [3]; 3.09 µM (active) in test [5]; 3.09 µM (active) in test [7]. Also, the compound was classed as inactive in test [4] and in test [6].
Take `CC(C)COC(=O)CCCCC(=O)OCC(C)C`: the compound was classed as inactive in test [1], in [2], in [3], in test [4], in [5] and in test [6]. In addition, the compound was called inactive in test [7].
Regarding `O=C1OC(c2ccc(O)cc2)(c2ccc(O)cc2)c2ccccc21`, the half-maximal activity concentration (AC50) was 24.6 µM (active) in [1] and 31 µM (active) in test [5]. Also, the compound was classed as inactive in test [2], in test [3], in [4], in [6] and in [7].
On to `Cc1ccc(C(C)(C)C)c(O)c1`, for which the half-maximal activity concentration (AC50) in test [1] is 29.9 µM (active); in test [7], 11.8 µM (active). The call in test [2], in test [3], in test [4], in test [5], in test [6] and in test [8] was inactive. Further, the call in test [9], in test [10], in test [11] and in test [12] was inactive.
For `CSc1ccc(Oc2ccc(S(N)(=O)=O)cc2CN(C)C)cc1C`, the AC50 in test [1] was 31.8 µM (active); in [2], 32.1 µM (active); in test [7], 31.7 µM (active). The result in [3], in test [4], in test [5], in [6], in test [8] and in test [9] was inactive. For the same compound, the result in [10], in [11] and in test [12] was inactive.
As to `Cc1ccc(-c2cc(C(F)(F)F)nn2-c2ccc(S(N)(=O)=O)cc2)cc1`, the AC50 in [1] and in test [7] was 20 µM (active) throughout. Moreover, the result in [2], in [3], in test [4], in test [5] and in test [6] was inactive.
On to `CC(C)NCC(O)c1ccc(O)c(O)c1` (stereo unspecified), for which the call in [1], in [2], in test [3], in test [4], in [5] and in test [6] was inactive. In addition, the compound was called inactive in test [7]. Also, the AC50 in test [9] is 106 µM (active); in test [11] it was 100 µM (active).
For the compound `O=C(O)CN(CC(=O)O)CC(=O)O`, the compound was classed as inactive in [1], in [2], in [3], in [4], in test [5] and in test [6]. Also, the call in test [7] and in test [9] was inactive. Also, the concentration at half-maximal activity (AC50) in [8] was 28.5 µM (active); in [10] it was 28.8 µM (active); in test [12] it was 233 µM (active).
On to `C/C=C/c1ccc(OC)cc1`, for which the compound was called inactive in test [1], in [2], in [3], in [4], in test [5] and in [6]. Further, the result in [7], in [9] and in test [11] was inactive.
Regarding `Cc1cc(SC2=C(O)C[C@@](CCc3ccc(N)cc3)(C(C)C)OC2=O)c(C(C)(C)C)cc1CO`, the result in test [1], in [2], in [3], in test [4], in test [5] and in [7] was inactive. Moreover, the AC50 in test [6] is 20 µM (active).
As to `NC(=Nc1ccccc1)Nc1ccccc1`, the AC50 in test [1] was 29.5 µM (active); in [7], 20 µM (active). Besides, the result in test [2], in [3], in [4], in test [5] and in test [6] was inactive.

A word on the AC50: it is the concentration giving half of the maximal activity seen.
